TDP1 cell CPT = qHTS for Inhibitors of human tyrosyl-DNA phosphodiesterase 1 (TDP1): qHTS in cells in presence of CPT. chicken DT40 Tdp1-/-;hTDP1 cells + 20 nM CPT, ATP luminescence, 48 h. Potency, µM (doses to about 46.2 µM), for inactives: at the highest dose activity change, negative = growth inhibition, usual class: inhibitors. 12% of 420,000 active. AID 686979, 2013; further: potency means the concentration at half of the fitted maximal effect; on the % scale 0 is the no-effect control and ±100 the full control effect; nearly all actives have a fitted effect of over 55% in size
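Chicken DT40 Tdp1-/- cells stably complemented with human TDP1 were seeded at 400 cells/well in medium containing 20 nM camptothecin, exposed to pin-transferred compounds, and grown at 37 °C for at least 48 hr. Viability was read as ATP luminescence.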
TDP1 cell noCPT = qHTS for Inhibitors of human tyrosyl-DNA phosphodiesterase 1 (TDP1): qHTS in cells in absence of CPT; 15% of 420,000 active; DT40 Tdp1-/- hTDP1 cells, no CPT, ATP luminescence, 48 h; AID 686978, 2013; Potency, µM (titrated, usually from 46.2 µM), for inactives: at the highest dose activity change, negative = growth inhibition, hits mostly inhibitors; further: potency means the concentration at half of the fitted maximal effect; on the % scale 0 is the no-effect control and ±100 the full control effect; nearly all actives have a fitted effect of over 55% in size
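A cellular qHTS used chicken DT40 cells lacking endogenous Tdp1 but carrying stably transfected human TDP1. Compounds were applied without camptothecin, and cell growth kinetics were judged by ATP-dependent luminescence after ≥48 hr.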
TDP1 block = qHTS Assay for Inhibitors of Tyrosyl-DNA Phosphodiesterase (TDP1) | 0.28% of 350,000 active | recombinant TDP1, AlphaScreen DNA substrate cleavage | Potency, µM (top dose mostly 130 µM), without a hit: top-dose activity change, negative = inhibition, usual class: inhibitors | Tyrosyl-DNA phosphodiesterase 1 (Homo sapiens), Q9NUW8 | AID 485290, 2010; further: potency means the concentration at half of the fitted maximal effect; on the % scale 0 is the no-effect control and ±100 the full control effect; nearly all actives have a fitted effect of over 40% in size
Target sequence (Q9NUW8 whole entry, looked up): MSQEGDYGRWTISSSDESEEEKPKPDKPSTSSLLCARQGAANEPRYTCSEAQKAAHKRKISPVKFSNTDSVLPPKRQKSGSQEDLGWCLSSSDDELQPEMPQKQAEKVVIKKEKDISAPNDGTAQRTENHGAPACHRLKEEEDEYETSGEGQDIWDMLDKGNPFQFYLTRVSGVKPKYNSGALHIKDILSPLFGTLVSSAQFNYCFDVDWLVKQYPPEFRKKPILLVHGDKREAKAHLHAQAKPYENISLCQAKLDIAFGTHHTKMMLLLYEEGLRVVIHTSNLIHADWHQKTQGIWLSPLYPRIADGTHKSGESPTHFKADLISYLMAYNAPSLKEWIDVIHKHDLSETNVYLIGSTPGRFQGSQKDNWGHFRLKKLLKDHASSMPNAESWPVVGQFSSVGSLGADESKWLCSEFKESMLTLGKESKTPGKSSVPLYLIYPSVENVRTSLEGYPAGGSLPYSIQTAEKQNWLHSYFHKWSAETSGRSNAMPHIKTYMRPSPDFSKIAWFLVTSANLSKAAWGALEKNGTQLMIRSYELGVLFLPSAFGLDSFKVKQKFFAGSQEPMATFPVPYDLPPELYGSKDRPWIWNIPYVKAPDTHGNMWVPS
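Enzyme-compound mixtures sat 15 min at room temperature, followed by a 5 min reaction with 15 nM final substrate and 10 min with AlphaScreen beads. Recombinant human Tdp1 was used at 1 nM final.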
HepG2 tox = qHTS for Inhibitors of TGF-b: Cytotox Counterscreen | Potency, µM (doses to about 46.1 µM), without a hit: top-dose activity change, negative = cytotoxicity, actives largely listed as cytotoxic | HepG2 CAGA-GFP viability, ATP luminescence, 18 h | 0.76% of 410,000 active; further: potency means the concentration at half of the fitted maximal effect
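CellTiter-Glo luminescence gave cytotoxicity after 18 hours at 37 degrees C. The cells were HepG2 CAGA-GFP in 1% FBS DMEM, stimulated with 500 pg/mL TGF-beta after compound addition. %Activity was normalised to no-cell wells (complete cell-killing) and DMSO (no toxicity), and curves were fitted and classified.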
TGFb SMAD3 inh = qHTS for Inhibitors of TGF-b; HepG2 CAGA-GFP TGF-b/SMAD3 reporter, GFP fluorescence, 18 h; TGF-beta stimulated, 500 pg/mL final; Potency, µM (series often up to 46.1 µM), for inactives: top-dose activity, negative = inhibition, usual class: inhibitors; 1.2% of 410,000 active; further: potency means the concentration at half of the fitted maximal effect; on the % scale 0 is the no-effect control and ±100 the full control effect; nearly all actives have a fitted effect of over 65% in size
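First, reporter cells (HEPG2 CAGA-GFP) rested 2 h at 37 degrees C. Next, compounds were pinned in and TGF-beta added to 500 pg/mL final. After 18 h, GFP was imaged per cell and summed per well.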
IL1B secr inh = qHTS for Inhibitors of Inflammasome Signaling: IL-1-beta AlphaLISA Primary Screen; 4.7% of 360,000 active; THP-1 LPS/ATP IL-1B secretion, AlphaLISA, 16 h; active compounds read low; AID 743279, 2014; activity change, % at 57.5 µM; in the data active means activity change below about -50%; inconclusive means mostly about -30% to -49%; further: on the % scale 0 is the no-effect control and ±100 the full control effect
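THP-1 cells pretreated 1 hr with compounds (up to 57.5 uM final), then stimulated with LPS (250 ng/mL final) plus ATP (1.25 mM final); secreted IL-1B measured by AlphaLISA after 16 hr, decreased signal indicating inhibition.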
An asterisk follows results filed as active; ? = inconclusive; nt = not tested or not shown; ! = a repeat was not active; [ ] = another dose, or the depositor's remark. The list is not random: actives were taken first. Their share in the collection is about 18%. Unless noted, the call rests on the fitted dose curve; in most records, active means well fitted curve in the direction sought with a large enough effect; inconclusive means small, poorly fitted or top-dose-only effect, or another doubt; inactive means no such curve, though single readings can be large; an effect the other way counts as inactive or inconclusive.

SMILES	TDP1 cell CPT	TDP1 cell noCPT	TDP1 block	HepG2 tox	TGFb SMAD3 inh	IL1B secr inh
COc1ccc(C(=O)C(C)(C)NO)cc1	?	?	-4%	4%	9%	14
O=C(c1cccc(Cl)c1)C1CCCN(Cc2cccc3cnccc23)C1 (stereo unspecified)	?	21µM*	nt	-21%	?	-16
C[N+]1([O-])[C@@H]2CC[C@H]1CC(OC(=O)[C@@H](CO)c1ccccc1)C2 (stereo partly specified)	nt	nt	13%[21 µM]	nt	nt	nt
C/C=C1/C[C@@H](C)[C@](O)(CO)C(=O)OCC2=CCN3CC[C@@H](OC1=O)C23 (stereo partly specified)	?	?	0%	nt	nt	nt
COC(=O)C1=C(c2cc3ccccc3o2)C[C@@H]2CC[C@H]1N2C(=O)NCc1ccco1	16µM*	nt	nt	10%	0%	-12
CC(=O)Nc1cnc(-c2ccccc2O)cn1	?	-21%	nt	-23%	14%	24
c1ccc(C2(NC3=NCCO3)CCCCC2)cc1	?	9.2µM*	nt	-7%	0%	?
CCOC(=O)[C@]12Cc3cc(OC)ccc3[C@H]1N(C1CCCCC1)C(=O)c1ccccc12	2.1µM*	2.3µM*	nt	nt	nt	-122*
NS(=O)(=O)c1ccc(-c2ccc(C=C3C(=O)NC(=O)NC3=O)o2)cc1	-25%	-1%	nt	-19%	3%	39
COc1cc(/C=C/c2ccc3ccccc3[n+]2C)cc(OC)c1OC	?	13µM*	nt	17%	10%	nt
COc1cccc(NC(=O)C2CCN(S(=O)(=O)c3cc(-c4noc(C)n4)ccc3C)CC2)c1	18µM*	18µM*	0%	-23%	?	nt
c1ccc(OP(Oc2ccccc2)Oc2ccccc2)cc1	nt	nt	8%	nt	nt	nt
O=c1[nH]c(=S)[nH]c(O)c1N=Nc1ccc2c(c1)OCCO2	15µM*	26µM*	-5%	-37%	-3%	-14
CC12CCC3C(CC=C4CC(O)CCC43C)C1C/C(=C\c1cccc(F)c1)C2=O (stereo unspecified)	?	15µM*	-3%	-16%	-13%	4
O=C(Oc1ccccc1)N1CCC2(CC1)CN(C(c1ccccc1)c1ccccc1)C2	-12%	?	nt	nt	nt	nt
Cn1cc(C=C2C(=O)NC(=O)NC2=O)c2ccccc21	6%	-2%	nt	-10%	-21%	11
c1ccc(C2CO2)cc1 (stereo unspecified)	nt	nt	11%	nt	nt	nt
C[C@@H]1[C@H](O)[C@@H](C)/C=C/C=C/CC/C=C/C=C/C=C/C=C/[C@H](O[C@H]2O[C@@H](C)[C@H](O)[C@@H](N)[C@H]2O)CC2O[C@](O)(C[C@@H](O)[C@H](O)CC[C@@H](O)C[C@@H](O)C[C@@H](O)CC(=O)O[C@H]1C)C[C@H](O)[C@H]2C(=O)O	-8%	-24%	nt	nt	nt	nt
CCOC(=O)[C@]12Cc3cc4ccccc4cc3[C@H]1N(Cc1ccccc1)C(=O)c1ccccc12	16µM*	21µM*	nt	nt	nt	-110*
C=CC[C@@H](CC(=O)N[C@H](CO)Cc1ccccc1)C(=O)NCCOC(=O)[C@@H](CC=C)Cc1ccc(F)cc1	29µM*	?	0%	-17%	6%	21
COc1cccc(NC(=O)CCc2nc(-c3ccc(C(C)(C)C)cc3)no2)c1	?	?	5%	-24%	-10%	nt
Cc1c(C)c2c(OCC(=O)N[C@@H](C)C(=O)O)cc3c(c2oc1=O)CCC(C)(C)O3	-7%	-8%	nt	7%	?	-1
C=CCn1c(O)c(C(C)=O)c(=O)[nH]c1=O (tested in a mixture with another compound)	4%	9%	2%	2%	11%	-18
CCCCCc1cc(O)c2c(c1)OC(C)(C)[C@@H]1CCC(C(=O)O)=C[C@H]21	nt	nt	8%	nt	nt	nt
O=C(C1CCCCC1)N1Cc2ccccc2-n2nncc2C1	-104%	-111%	nt	-11%	2%	3
SMILES	TDP1 cell CPT	TDP1 cell noCPT	TDP1 block	HepG2 tox	TGFb SMAD3 inh	IL1B secr inh
Cc1ccccc1-n1c(/C=C/c2ccccn2)nc2ccccc2c1=O	18µM*	23µM*	1%	-9%	-16%	-53*
CC(C)Oc1cc(-n2c(=S)[nH]c3ccccc3c2=O)c(Cl)cc1Cl	?	16µM*	8%	-20%	?	29
C[C@]12C=CC(=O)C=C1CC[C@@H]1[C@@H]2CC[C@@]2(C)[C@H]1CC[C@]2(C)O	?	19µM*	6%	nt	nt	nt
Cc1[nH]c2ccc(Cl)cc2c1C1=CCNCC1	nt	nt	11%	nt	nt	nt
COC(=O)[C@@]1(C)CC[C@]2(C)CC[C@@]3(C)C(=CC(=O)C4[C@@]5(C)CC[C@H](O)C(C)(C)[C@@H]5CC[C@]43C)[C@H]2C1 (stereo partly specified)	-28%	?	2%	-7%	-9%	6
O=C(N/N=C/c1cc(Br)c(Br)s1)c1ccncc1	13µM*	9.2µM*	6%	-31%	-11%	60
CCc1ccc(-c2nc(CSCC(=O)N3CCN(c4ccc(F)cc4)CC3)c(C)o2)cc1	21µM*	?	3%	-26%	-14%	nt
CC(=O)OC1C(=O)[C@]2(C)C(O)CC3OC[C@]3(OC(C)=O)C2[C@@H](OC(=O)c2ccccc2)[C@]2(O)CC(O)C(C)=C1C2(C)C (stereo partly specified)	?	3.7µM*	11%[56.1 µM]	nt	nt	nt
CCN(CC)C1=NC(=[N+](CC)CC)c2ccccc21	0.65µM*	0.41µM*	1%	-19%	-12%	?
COC(=O)C1=C(c2cccc(C#N)c2)C[C@@H]2CC[C@H]1N2C(=O)NCCc1ccccc1	-24%	?	0%	-1%	-25%	6
COC1=CC(=O)[C@]2(C=C1OC)OC[C@@H]1Oc3c(ccc4c3C=CC(C)(C)O4)C(=O)[C@@H]12	0.29µM*	0.21µM*	-5%	-13%	-12%	-4
